Compound activity (PubChem)
BJeLR viability: BJeLR cell viability loss; BJeLR (HRASV12) viability, CellTiter-Glo ATP luminescence, 48 h; inhibition, % (no concentration beside the values); 0.17% of 300,000 active; in the data active = inhibition above about 50%
RecA intein inh: Mtb RecA intein splicing inhibition; P9WHJ3; cell-free RecA intein splicing, fluorescence; inhibition, % (test concentration not listed); 0.75% of 290,000 active; AID 2221; in the data active = inhibition above about 30%;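 also: 0% = vehicle wells and 100% = reference inhibitor control wells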
Target sequence (P9WHJ3 whole entry, looked up): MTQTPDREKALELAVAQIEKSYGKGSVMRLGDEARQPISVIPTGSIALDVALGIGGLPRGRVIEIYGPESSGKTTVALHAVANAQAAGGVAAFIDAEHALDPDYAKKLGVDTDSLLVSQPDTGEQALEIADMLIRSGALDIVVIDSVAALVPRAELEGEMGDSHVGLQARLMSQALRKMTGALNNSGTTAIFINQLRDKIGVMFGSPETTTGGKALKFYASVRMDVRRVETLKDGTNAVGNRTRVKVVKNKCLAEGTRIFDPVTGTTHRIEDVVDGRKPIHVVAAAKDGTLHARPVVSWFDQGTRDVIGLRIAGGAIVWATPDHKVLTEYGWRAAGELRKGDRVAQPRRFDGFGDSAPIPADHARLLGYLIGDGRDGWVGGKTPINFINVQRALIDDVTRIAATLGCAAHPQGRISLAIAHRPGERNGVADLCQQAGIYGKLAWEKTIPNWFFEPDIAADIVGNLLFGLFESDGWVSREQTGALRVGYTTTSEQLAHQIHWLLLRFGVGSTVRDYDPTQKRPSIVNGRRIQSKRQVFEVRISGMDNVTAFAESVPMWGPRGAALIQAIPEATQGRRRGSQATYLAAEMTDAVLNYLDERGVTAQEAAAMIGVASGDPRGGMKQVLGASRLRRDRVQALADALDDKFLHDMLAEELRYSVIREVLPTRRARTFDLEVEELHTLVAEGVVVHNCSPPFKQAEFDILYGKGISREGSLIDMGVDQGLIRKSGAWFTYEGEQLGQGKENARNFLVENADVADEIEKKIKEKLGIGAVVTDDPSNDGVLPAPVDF
PfHsp40 yeast: rescue of PfHsp40-mediated yeast toxicity | S. cerevisiae expressing PfHsp40, growth rescue, ATP luminescence | growth rescue, % at 12.5 µM | 0.68% of 340,000 active; in the data active = growth rescue above about 28%, passing the limit was not always enough;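 also: yeast W303a lacking pdr1 and pdr3 grown in galactose medium; growth measured after three days at 30 °C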
SSB-PriA inh: inhibitors of Klebsiella pneumoniae PriA binding to SSB C-terminal tail | AlphaScreen SSBct-PriA binding, biotinylated peptide | inhibition, % at 33 µM | 0.6% of 430,000 active | AID 1272365; in the data active = inhibition mostly above about 37%, no sharp cut-off; inactive = mostly below about 20%;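 also: plate controls were negative control peptide for no effect and reference peptide for full effect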
PrP 5UTR inh: inhibition of PrP 5' UTR reporter expression | inhibition, % (test concentration not listed) | cell-based PrP 5' UTR mRNA reporter, plate reader | AID 488862 | 0.35% of 340,000 active; in the data active = inhibition above about 52%; also: 0 = median of the neutral control wells
PrPC surface inh: reduces human prion protein on the cell surface; P04156; inhibition, % at 13.8 µM; 0.43% of 370,000 active; cell surface PrPC, TR-FRET read-out; AID 720596; in the data active = inhibition above about 24%; also: 0% = median of the test wells and 100% = reference compound wells
GFP chromophore: counter-screen GFP chromophore formation inhibition | cell-free GFP chromophore formation, fluorescence | AID 434968 | 83% of 2,100 active | EC50, µM | shares compounds with RecA intein inh; call rule not given here
* marks the source's active call; other numbers are inactive results; i = inactive; ? = inconclusive; / = not tested or not shown. The list is not random: actives were taken first. Their share in the collection is about 1.9%.

SMILES	BJeLR viability	RecA intein inh	PfHsp40 yeast	SSB-PriA inh	PrP 5UTR inh	PrPC surface inh	GFP chromophore
CCCCn1c(NC(=O)c2ccc(Br)o2)c(S(=O)(=O)c2ccccc2)c2nc3ccccc3nc21	0.2	90.1*	0.1	4.1	1.0	11.3	?
CCOC(=O)c1ccc(NC(=O)CSc2nc(-c3ccccc3Cl)ns2)cc1	/	/	/	-13.0	/	/	/
Cc1n[nH]c(=S)c2nn(-c3ccccc3)c(C)c12	-5.2	-0.4	/	/	/	/	/
C=CCNc1nc(Nc2ccccc2C)c2cnn(-c3ccccc3)c2n1	/	/	/	-11.0	/	/	/
CC1=NNC(=O)C1Oc1ccccc1 (stereo unspecified)	7.9	96.4*	1.5	-13.3	-11.3	-10.1	1.06*
CC(=O)Nc1ccc(NC(=O)CSc2ncc(C(=O)Nc3ccc(F)cc3)c(=O)n2C)cc1	-10.1	31.8*	-1.4	-5.0	-26.9	1.6	>38
Cn1c(C2CCN(S(C)(=O)=O)CC2)nn(CC(=O)N2CCc3ccccc32)c1=O	/	/	/	-9.0	/	/	/
CCOC(=O)c1c(C)oc2c1c(C=NCCC(=O)O)c(O)c1ccccc12	1.8	33.6*	-0.2	16.8	-10.1	-3.4	33.8*
O=[N+]([O-])c1ccc(Nc2ccc(Oc3ccc(Nc4ccc([N+](=O)[O-])c5nonc45)cc3)cc2)c2nonc12	/	/	/	43.6	/	/	/
Cc1ccc(S(=O)(=O)/N=C2/C=C(C3C(=O)CC(C)(C)CC3=O)C(=O)c3ccccc32)cc1	-0.6	84.7*	2.4	/	-56.7	-4.2	9.92*
CC(NC(=O)/C(C#N)=C/c1ccc([N+](=O)[O-])o1)c1ccccc1 (stereo unspecified)	-7.6	47.4*	0.4	-8.1	-3.5	-1.2	>38
COc1ccc(OC)c(Nc2cc3ccccc3c(=O)[nH]2)c1	14.8	82.9*	-1.4	-8.2	11.1	-2.8	1.85*
CSc1ccc(C(c2c(C)[nH][nH]c2=O)c2c(C)[nH][nH]c2=O)cc1	-5.4	98.3*	-0.9	2.7	-23.7	-5.5	0.569*
COc1cc2c(c(O)c1OC)C1Cc3ccc(OC)c(OC)c3CN1CC2 (stereo unspecified)	/	/	/	/	/	-21.0	/
CC1=NN(c2ccccc2)C(=O)C1=C(C)C	0.2	55.4*	1.2	9.5	-25.2	-3.0	8.45*
COc1cnc(-c2ccccn2)nc1Sc1ccc(Cl)cc1	-10.5	2.1	1.1	-2.2	-11.5	9.6	/
Cc1cc(C)n(-c2ccc(NN=C(C#N)C#N)cc2)n1	5.3	57.0*	2.4	27.6	-18.7	-8.7	19.3*
COc1ccc(NC(=O)N2CCN(c3nc(N4CCOCC4)nc(-n4ccnc4)n3)CC2)cc1Cl	/	/	/	-5.0	/	/	/
O=S(=O)(c1ccc(Cl)cc1)N1CCC2(CC1)OCCN2S(=O)(=O)c1ccccc1	/	/	/	-12.0	/	/	/
COc1cc(C(=O)NCC(=O)N/N=C/c2ccco2)cc(OC)c1OC	-4.0	-0.7	1.2	/	-3.0	-6.6	/
O=S(=O)(c1ccc(F)cc1)N1CCN(c2ncnc3c2cnn3-c2ccccc2)CC1	4.4	-1.6	2.0	-13.5	-0.9	4.6	/
COc1ccc(C2CC(c3ccccc3)=NN2c2ccc(S(N)(=O)=O)cc2)cc1OC (stereo unspecified)	-3.9	-39.7	1.5	-27.3	-19.7	-1.5	/
CC(=NNC(=O)c1ccccc1F)c1cccc(NC(=O)c2ccc(C)cc2)c1	/	/	/	2.3	/	/	/
CN(C1=C(NC(=O)c2ccccc2)C(=O)c2ccccc2C1=O)C1CCS(=O)(=O)C1 (stereo unspecified)	8.4	92.5*	-0.8	/	-18.6	-46.3	2.66*
CC(=O)c1cccc(NC(=O)CSc2ncc(C(=O)Nc3ccccc3)c(=O)n2C)c1	10.3	37.5*	-0.9	-0.3	-14.3	-4.7	>38
SMILES	BJeLR viability	RecA intein inh	PfHsp40 yeast	SSB-PriA inh	PrP 5UTR inh	PrPC surface inh	GFP chromophore
COc1cc(OC)cc(-c2n[nH]c(=S)o2)c1	/	/	/	8.0	/	/	/
COc1ccc(CCNC(=O)Nc2ccccc2Cc2nc(-c3ccncc3)no2)cc1	/	/	/	-15.0	/	/	/
COc1ccc(C(=O)NNC(=S)NC(=O)c2ccco2)cc1	-2.0	-0.3	4.2	3.4	3.1	6.2	/
COc1ccc(Nc2ccc3c(c2)=NC2(CCCCC2)[N+]=3[O-])cc1	8.1	79.2*	0.0	65.3*	-30.6	-25.3	10.1*
Cc1cc(=O)n(CCCc2ccccc2)[nH]1	6.5	91.9*	0.2	-11.1	-2.5	-2.2	8.02*
O=C(c1ccc2c3c(cccc13)CC2)C1CCCN(Cc2ccccn2)C1 (stereo unspecified)	7.1	2.4	1.0	9.5	-12.7	-5.5	/
O=C(C1CCCC1)N1CCN(Cc2nncn2-c2ccccc2)CC1	/	/	/	-2.0	/	/	/
CCOc1cc(/C=C/c2nc3cc(C)c(C)cc3s2)ccc1OCC(=O)N1CCOCC1	6.0	-3.6	1.3	4.5	-19.5	5.0	/
Cc1cccc(NC(=S)N/N=C2/CCCCc3ccccc32)c1	-4.9	30.0*	-1.4	/	-94.9	-2.8	>38
O=C(Cn1nc(-c2ccccc2)c2sc(N3CCCC3)nc2c1=O)OCc1ccccc1	/	/	/	15.0	/	/	/
Cc1nc(-c2ccc(N3CCN(C(=O)CN(C)S(C)(=O)=O)CC3)nc2)no1	/	/	/	-11.0	/	/	/
Cc1nn(-c2ccccc2)c2c1C1(C(=O)N(C(C)C)c3ccccc31)C(C#N)=C(N)O2 (stereo unspecified)	-1.1	81.4*	-0.8	1.8	-17.3	-6.1	11.9*
CC1=NN(Cc2ccccc2)C(=O)/C1=C\c1ccc(N(C)C)cc1	5.2	93.9*	1.7	5.1	-8.9	-2.6	?
COC(=O)NCCn1nc(C(F)(F)F)c2c1CCOC2	/	/	/	0.0	/	/	/
COc1ccc(NC(=S)Nc2ccc3nsnc3c2)cc1	8.7	40.2*	0.0	17.4	-24.9	-1.9	>38
COc1ccc(C(CC(=O)c2ccc(C)cc2)C(C#N)C#N)cc1OC (stereo unspecified)	-2.4	54.4*	-0.6	24.0	-4.5	-3.0	30.4*
COc1ccc(-c2c(=O)n(OC)c3ccccc3[n+]2[O-])cc1OC	1.2	42.2*	-1.1	11.1	-15.3	-16.5	>38
C/C(=N\NC(N)=O)c1ccc(Cl)cc1	15.0	2.3	0.4	/	-5.7	4.4	/
Oc1ccccc1/C=C/c1ccc2ccccc2n1	/	/	/	4.0	/	/	/
CC(C)(C)c1cnnn1-c1ccc(C(=O)CCl)cc1	0.8	74.7*	0.2	-10.5	-23.1	2.2	5.87*
COc1ccc(Cl)cc1C(=O)Nc1ccc2c(c1)N(C(=O)c1cccs1)CCC2	/	/	/	-2.0	/	/	/
CN(C(=O)C(Cl)Cl)c1ccc(OC(=O)c2ccco2)cc1	0.5	36.2*	0.6	-1.3	-8.5	1.0	>38
CCOc1ccc(C(=O)NCC#CCN2CCc3ccccc3C2)cc1OCC	/	/	/	-4.0	/	/	/
COc1ccc(C2NC(c3ccc(OC)cc3OC)C(C)C(=O)C2C)c(OC)c1 (stereo unspecified)	2.2	51.2*	0.7	-2.9	-24.4	2.0	>38
